Measured values reported in PubChem BioAssay.
Calls of active or inactive are those of the source.

Assay: budding yeast growth changes without added modifier – OD600, strain BY4716, 24 h, basal condition, primary screen (AID 1173)
Details: S. cerevisiae BY4716 growth, OD600, 24 h; higher = more signal, called active from +8 up or from −8 down

| Compound | z-score |
| --- | --- |
| CC(CCN1CCCCc2nc(C)c(C)cc21)=NOC[C@@H](C)[C@H](OCc1ccccc1)C(C)C | -2.36 (inactive) |
| COC(=O)CC=C[C@@H](C)[C@@H](C=NO[C@@H]1O[C@H](COC(C)=O)[C@@H](OC(C)=O)[C@H](OC(C)=O)[C@H]1OC(C)=O)OC | -0.298 (inactive) |
| CO[C@@H]1COC(=O)[C@H](CCSC)NC(=O)CC=C[C@@H](C)COC(=O)CCC[C@H]1C | -0.509 (inactive) |
| CCCNC(=O)OC[C@H]1O[C@H](CCON=C(C)CCC(=O)OC[C@H]2O[C@H](c3ccccc3)C=C[C@@H]2Oc2ccc(OC)cc2)C=C[C@@H]1Oc1ccc(OC)cc1 | 0.195 (inactive) |
| CCN1C(=O)[C@@H]2[C@H]3C(=CC[C@@H]2C1=O)C1(OCCCO1)[C@H]1O[C@H]1[C@H]3O | -9.39 (active) |
| O=C1[C@H]2[C@H]3[C@H](O)[C@H](O)CC(=NOC[C@@H](O)COCc4ccco4)[C@H]3CC[C@H]2C(=O)N1Cc1ccccc1 | -1.34 (inactive) |
| CO[C@H]1COC(=O)[C@@H](C)COC(=O)[C@H](C)NC(=O)CC=C[C@H]1C | -0.916 (inactive) |
| C[C@H]1COC(=O)[C@@H]2CCCN2C(=O)[C@@H](C)COC(=O)[C@H](Cc2ccccc2)NC1=O | 0.0852 (inactive) |
| COC(=O)CC=C[C@@H](C)[C@H](OCc1cccc(-c2ccccc2)c1)C1CCCCC1 | -0.0348 (inactive) |
| C=CC[C@@H]1C=C[C@H](ON=C(C)CCC(=O)OC[C@H]2O[C@H](C#Cc3ccccc3)C=C[C@@H]2Oc2ccc(C)cc2)[C@@H](CO)O1 | 1.09 (inactive) |
| CON=C[C@@H](NS(=O)(=O)c1ccc(C)cc1)[C@H](C)C=CCC(=O)OC | -0.146 (inactive) |
| CO[C@@H]1COC(=O)CC=C[C@H](C)[C@H](OC)COC(=O)[C@H](C)NC(=O)CC=C[C@H]1C | -0.486 (inactive) |
| CC(CCC(=O)OC[C@H]1O[C@H](C#Cc2ccccc2)C=C[C@@H]1Oc1ccc(C)cc1)=NO[C@H](C)c1cn([C@H](CO)Cc2ccccc2)nn1 | 0.815 (inactive) |
| CCOC(=O)[C@H](Cc1ccccc1)NC(=O)CCC1CC(OC(=O)NCc2cccc3ccccc23)CC2(CCCC(COC(=O)NCC(c3ccccc3)c3ccccc3)O2)O1 (stereo partly specified) | -0.38 (inactive) |
| CC(C)=CCCC(C)=CCON=C1C[C@@H](O)[C@@H](O)[C@@H]2[C@@H]3C(=O)N(C[C@@H]4CCCO4)C(=O)[C@@H]3CC[C@H]12 | -1.72 (inactive) |
| COC(=O)[C@H]1O[C@@H](c2c(OC)c(OC)c(C)c(OC)c2OC)[C@H](C)[C@@H](O)[C@H]1C | -0.615 (inactive) |
| COc1ccc(O[C@H]2C=C[C@@H](c3ccccc3)O[C@@H]2COC(=O)CCC(C)=NOC[C@@H](O)[C@H]2O[C@@H]3OC(C)(C)O[C@@H]3[C@H]2O)cc1 | -0.727 (inactive) |
| CCOC(=O)[C@H](CC(C)C)NC(=O)CCC1CC(OC(=O)NCCc2ccc(F)cc2)CC2(CCCC(COC(=O)NCC3CCCCC3)O2)O1 (stereo partly specified) | 0.776 (inactive) |

| Compound | z-score |
| --- | --- |
| CC(C)=CCCC(C)=CCON=C1C[C@@H](O)[C@@H](O)[C@@H]2[C@@H]3C(=O)N(C4CCCCC4)C(=O)[C@@H]3CC[C@@H]12 | -0.81 (inactive) |
| COC(=O)CC=C[C@@H](C)[C@@H](C=NOC[C@H]1O[C@H](c2ccccc2)C=C[C@@H]1Oc1ccc(OC)cc1)NS(=O)(=O)c1ccc(C)cc1 | 0.642 (inactive) |
| CCc1cc2c(nc1CC)CCN(CCC(C)=NO[C@H](C)c1cn([C@@H]3COC[C@H]3O)nn1)C2 | 0.485 (inactive) |
| CCOC(=O)NN=C1C[C@@H](O)[C@@H](O)[C@@H]2[C@@H]3C(=O)N(Cc4ccc5c(c4)OCO5)C(=O)[C@@H]3CC[C@H]12 | 0.923 (inactive) |
| CO[C@H]1COC(=O)CC=C[C@H](C)[C@@H](OC)COC(=O)[C@@H](C)NC(=O)CC=C[C@@H]1C | -0.774 (inactive) |
| CO[C@@H]1COC(=O)CC=C[C@@H](C)[C@@H]2C=C[C@H](O)[C@@H](COC(=O)CC=C[C@H]1C)O2 | -1.65 (inactive) |
| CCOC(=O)[C@H](CC(C)C)NC(=O)CCC1CC(OC(=O)NCCc2ccc(F)cc2)CC2(CCCC(COC(=O)NCCc3ccccc3OC)O2)O1 (stereo partly specified) | -0.376 (inactive) |
| CCCNC(=O)OC[C@H]1O[C@H](CCON=C(C)CCN2CCCc3nc(C)c(C)cc32)C=C[C@@H]1Oc1ccc(OC)cc1 | 0.766 (inactive) |
| CCC(=O)[C@@]1(O)C(=O)N2C(=C3C(=O)OCC[C@@H]31)N(Cc1ccccc1)C(C)=C(C(=O)OC)[C@H]2c1ccccc1 | -0.235 (inactive) |
| CC(C)(C)N1C(=O)[C@H]2[C@H]3[C@H](O)C=CC(=O)[C@@H]3CC[C@H]2C1=O | 1.48 (inactive) |
| CC(CCN1CCCc2nc(C)c(C)cc21)=NO[C@@H](C)c1cc(-c2c(C)cc(C)cc2C)no1 | -1.54 (inactive) |
| C[C@H](ON=C1[C@H]2CCn3c(=O)n(-c4ccccc4)c(=O)n3[C@H]2[C@H](O)[C@@H]2O[C@H]12)c1cn([C@H](CO)Cc2ccccc2)nn1 | -0.145 (inactive) |
| CCN1C(=O)[C@H]2[C@H]3[C@H](O)[C@H](O)CC(=O)[C@H]3CC[C@H]2C1=O | -0.286 (inactive) |
| C#CCCCON=C1C[C@@H](O)[C@@H](O)[C@@H]2[C@@H]3C(=O)N(c4ccc(F)cc4F)C(=O)[C@@H]3CC[C@H]12 | -0.98 (inactive) |
| O=C(NN=C1C[C@@H](O)[C@@H](O)[C@@H]2[C@@H]3C(=O)N(C4CCCCC4)C(=O)[C@@H]3CC[C@@H]12)OCc1ccccc1 | -0.922 (inactive) |
| CC(CCN1CCCCc2nc(C)c(C)cc21)=NOC[C@@H](O)COCc1ccco1 | -0.0954 (inactive) |
| C=CC1=C[C@H](O)[C@@H]2O[C@@H]2C12OCCCO2 | 0.301 (inactive) |
| CON=C1[C@H]2CCn3c(=O)n(-c4ccccc4)c(=O)n3[C@H]2[C@H](O)[C@@H]2O[C@H]12 | -1.45 (inactive) |
